IMPase Li cell – membrane-permeable IMPase blocker, potentiated with lithium | CHO-M1 cells, IP1 TR-FRET (IP-One), carbachol + lithium | 210,000 compounds, 0.35% hits | Potency, µM (highest dose often 59.4 µM), hits mostly inhibitors | AID 1457;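 note: IP1 builds up when IMPase is blocked and the TR-FRET signal falls; nearly all actives have a fitted effect of over 50% in size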
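Lithium-sensitised IP1 accumulation assay; M1-expressing CHO cells treated 30 min at 37C with compound. Competitive antibody detection by time-resolved FRET followed a 10 min room-temperature lysis step.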
HTT aggregate – reduces HttQ103-GFP aggregates in PC12 cells; PC12 HttQ103-GFP aggregates, Acumen cytometry, 40 h; Potency, µM (series often up to 46.1 µM), actives largely listed as inhibitors; 220,000 compounds, 1.1% hits; note: nearly all actives have a fitted effect of over 60% in size
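Using laser scanning cytometry, GFP-positive aggregates were counted after lysis of PC12 cells induced with 100 nM tebufenozide to express HTT exon 1 Q103–GFP. Compounds were tested in titration.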
HPGD inh – inhibitors of human 15-hydroxyprostaglandin dehydrogenase (HPGD); P15428; purified HPGD, NADH fluorescence kinetic, PGE2 substrate; 150,000 compounds, 4.3% hits; Potency, µM, hits mostly inhibitors; AID 894; active = well fitted inhibition curve with a large enough effect, not every such curve was filed as active; inconclusive = small, poorly fitted or top-dose-only effect, or another doubt; inactive = no such curve, though single readings can be large or run the other way
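NADH formation kinetics: reaction with 30 uM PGE2 and 1 mM NAD+ (final), 20 nM enzyme, Tris-HCl pH 8 with Tween 20, after 15 min compound preincubation at room temperature. Fluorescence change, last versus first of five reads.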
HTT cytoprotect – cytoprotection in Huntington HTT-Q103 PC12 cell model. PC12 HTT-Q103 induced, cytoprotection, ATP luminescence, 40 h. Potency, µM (series often up to 56.4 µM), most hits filed as activators. 230,000 compounds, 0.14% hits; note: nearly all actives have a fitted effect of over 45% in size
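Cells were plated at 1500 per well in phenol red-free DMEM with 5% equine and 5% calf serum. Tebufenozide (100 nM final) and compounds were added, then ATPlite reagent, and luminescence was read.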
ALDH1A1 block – ALDH1A1 (human) enzyme inhibition; AID 1030; Purified ALDH1A1, NADH fluorescence, propionaldehyde substrate; Potency, µM (doses to about 75.3 µM), actives largely listed as inhibitors; P00352; 220,000 compounds, 7.3% hits; active = well fitted inhibition curve with a large enough effect, not every such curve was filed as active; inconclusive = small, poorly fitted or top-dose-only effect, or another doubt; inactive = no such curve, though single readings can be large or run the other way
Target sequence (P00352 whole entry, looked up): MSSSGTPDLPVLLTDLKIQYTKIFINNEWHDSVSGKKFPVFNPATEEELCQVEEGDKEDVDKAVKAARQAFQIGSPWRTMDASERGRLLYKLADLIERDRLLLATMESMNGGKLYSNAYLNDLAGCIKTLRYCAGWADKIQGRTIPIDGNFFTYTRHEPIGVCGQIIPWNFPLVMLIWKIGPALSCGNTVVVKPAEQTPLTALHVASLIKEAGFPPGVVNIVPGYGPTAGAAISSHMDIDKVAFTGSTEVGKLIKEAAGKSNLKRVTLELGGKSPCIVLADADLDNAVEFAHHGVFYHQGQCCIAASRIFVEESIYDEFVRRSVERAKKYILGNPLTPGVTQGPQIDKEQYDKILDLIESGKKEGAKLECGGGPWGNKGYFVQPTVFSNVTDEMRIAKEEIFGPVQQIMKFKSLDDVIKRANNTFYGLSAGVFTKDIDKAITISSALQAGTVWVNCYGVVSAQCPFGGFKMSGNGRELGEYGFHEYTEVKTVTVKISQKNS
IMPase inh – IMPase inhibition in cells; P97697; inhibition (IP1 accumulation), % at 46.1 µM; CHO-M1 cells, IP1 accumulation, HTRF TR-FRET ratio; AID 901; 120,000 tested, under 10 active; active = well fitted curve in the direction sought with a large enough effect in the signal ratio, not every such curve was filed as active; inconclusive = small, poorly fitted or top-dose-only effect, or a change in a side signal; inactive = no such curve, though single readings can be large or run the other way; the % refers to the signal ratio;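 note: cells stimulated with carbachol in lithium chloride buffer; higher means more IMPase inhibition seen as more IP1 and lower FRET ratio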
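CHO-M1, 2000 cells/well, cultured 16–30 h; cpd up to 46 uM; carbachol (50 uM solution, stimulation buffer w/ 50 mM LiCl, pH 7.4), 30 min 37C; IP-One TR-FRET, 10 min RT; Ex 320/Em 665, 620; Hill-fit AC50.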
A number is an active result; . = inactive; ? = inconclusive; / = no result shown; ! = not active in a repeat; [ ] = another dose, or the depositor's remark. A selection: hits, their analogues and other compounds. The true share with any hit is near 9.4%. Unless noted, calls come from the whole dose curve; as a rule, active = well fitted curve in the direction sought with a large enough effect; inconclusive = small, poorly fitted or top-dose-only effect, or another doubt; inactive = no such curve, though single readings can be large; an effect the other way counts as inactive or inconclusive.

SMILES	IMPase Li cell	HTT aggregate	HPGD inh	HTT cytoprotect	ALDH1A1 block	IMPase inh
COC(=O)c1cc(NC(=O)Cc2ccc(OC)cc2)cc(C(=O)OC)c1	.	.	.	.	0.891µM	.
c1ccc(Oc2nc(NC3CCCCC3)c3[nH]cnc3n2)cc1	.	/	.	/	?	/
O=C(NCCN1CCOCC1)c1ccc(N2CCCC2)c([N+](=O)[O-])c1	.	.	/	.	16µM	/
COc1ccc(Br)c2c1-c1nc(NC(=O)c3cccc(C)c3)sc1C2	/	/	/	/	/	.
COC(=O)c1ccc2c(c1O)C(=O)c1ccccc1C2=O	.	.	.	.	.	.
CCn1c2ccccc2c2nnc(NCCCO)nc21	.	/	.	.[10 µM]	.[13.5 µM]	/
Cc1cccc(OCc2n[nH]c(=S)o2)c1C	.	/	/	/	18µM	/
C/[N+]([O-])=C\CC(=O)c1ccc(-c2ccccc2)cc1	.	.	/	.	28µM	/
CCCN1C(=O)/C(=C/c2ccc(N3CCCC3)c(C)c2)NC1=S	.	13µM	.	.	0.22µM	.
O=C(Nc1ccc(Cl)cn1)C1COc2ccccc2O1 (centres undefined)	.	.[9.22 µM]	/	.[10 µM]	22µM	/
CN(C)CCCn1cnc2cc(Cl)c(Cl)cc21	.	/	.	.[10 µM]	.[13.5 µM]	/
CN(C)CCCc1cc(C(=O)Nc2ccc(-c3ccncc3)cc2)ccc1O	.	/	.	?	?	.
COC(=O)c1ccc(NC(=S)NNC(=O)CC(C)C)cc1	.	.	28µM	.[10 µM]	.	.
CC(C)(C)NC(=O)C(c1cccnc1)N(C(=O)c1csnn1)c1ccccc1 (centres undefined)	.	.[9.22 µM]	/	.[10 µM]	.	/
O=c1[nH]c(=O)n([C@H]2C[C@H](O)[C@@H](CO)O2)cc1Br	.	.	.	3.5µM!	.	.
S=c1[nH]nc(-c2ccc3ccccc3n2)n1-c1ccccc1	.	.	28µM	.[10 µM]	?	.
Cc1cccc(-n2c(-c3ccncc3)n[nH]c2=S)c1	.	.	.	.[1.9 µM]	?	.
CCc1cc(C(=O)COc2ccc(F)cc2)c(O)cc1O	/	?	/	.	.	/
C=C(CO)C1Cc2c(ccc3c(=O)c4c(oc23)COc2cc(OC)c(OC)cc2-4)O1 (centres undefined)	.	/	.	.[1.9 µM]	.	.
CC(C)CC1OCCC=CC1C (centres undefined)	/	/	/	.[10 µM]	.[13.5 µM]	/
CC(=O)Nc1ccccc1	.	.	.	.	.	/
OC[C@@H](O)CNc1ncnc2ccccc12	.	/	.	.[10 µM]	.[13.5 µM]	/
O=S(=O)(NC1CCCCC1Nc1ccc(Cl)cc1)c1ccccc1 (centres undefined)	.	.	.	.[10 µM]	14µM	/
c1cncc(-c2nccc(NCc3cccs3)n2)c1	.	/	/	.	11µM	/
CC1CCN(c2c(NCC3CCC(C(=O)Nc4ccccn4)CC3)c(=O)c2=O)CC1 (centres undefined)	.	.	22µM	/	.	/
SMILES	IMPase Li cell	HTT aggregate	HPGD inh	HTT cytoprotect	ALDH1A1 block	IMPase inh
O=c1oc2cc(N=Cc3ccc4c(c3)OCO4)ccc2c2ccccc12	.	/	.	.[10 µM]	?	/
CC(C)C(C)C	.	/	.	.	.	/
Cn1nnnc1SCC(=O)N1CCCc2ccccc21	.	.	.	.[1.9 µM]	.	.
COc1ccc(C/C(N)=N/OC(C)=O)cc1OC	.	.	.	.[0.074 µM]	.	/
CN(C)C1C(=O)C(C(N)=O)=C(O)[C@@]2(O)C(=O)C3=C(O)c4c(O)ccc(Cl)c4[C@@H](O)C3C[C@@H]12 (some centres undefined)	10µM	/	.	/	.	/
O=C(CSc1nnc(-c2cccs2)n1-c1ccccc1)N1CCOCC1	.	.	.	.	?	.
CCOc1nc(-c2ccc(C)cc2)ccc1-c1noc(-c2ccccc2F)n1	/	/	/	/	/	.
C=C1c2ccccc2O[C@H](C(=O)OCC)[C@@H]1CCC(C)C (tested in a mixture with another compound)	.	/	.	.	32µM	/
Cn1c(COc2ccc(Br)cc2)nnc1SC1CCc2ccccc2C1=O (centres undefined)	.	.	.	.[1.9 µM]	22.4µM	.
Cn1c(=O)c2c(nc(N3CCCCCC3)n2CC(=O)c2ccccc2)n(C)c1=O	.	.[9.22 µM]	.	.[10 µM]	4.5µM	.
O=C(COC(=O)Cc1cn2ccsc2n1)NCc1ccc2c(c1)OCO2	.	.	14µM	.[10 µM]	?	.
O=C(c1ccccc1)N1CCN(C2c3cccc4cccc(c34)C2NS(=O)(=O)c2ccccc2)CC1 (centres undefined)	.	?	.	.	11.2µM	.
OCCN1CCN(C(c2cccs2)c2ccc3cccnc3c2O)CC1 (centres undefined)	.	.	3.5µM	.[0.074 µM]	1.3µM	.
CC1(C)CC(=O)C(C(c2ccco2)C2C(=O)CC(C)(C)CC2=O)C(=O)C1	.	.	7.9µM	.[10 µM]	?	.
Cc1c(O)ccc(C(=O)COc2ccc(F)cc2)c1O	/	?	/	.	17.8µM	.
CCC[C@@H]1C[C@@H](C(=O)N[C@@H]([C@H]2O[C@H](SC)[C@H](O)[C@@H](O)[C@H]2O)[C@@H](C)O)N(C)C1	.	.	.	?	.	/
O=C(c1ccc(S(=O)(=O)c2ccccc2)cc1)N1CCc2ccccc2C1	.	.	18µM	.[10 µM]	.	/
O=C(NC(=S)Nc1ccc(Cl)cn1)c1cccs1	.	.	.	.	?	.
CCc1nnc(NC(=O)CSc2nnc(CNc3ccc(F)cc3)n2C2CCCCC2)s1	.	.	.	.	10µM	.
